The source holds several records for some structures; these can differ, active in one and inactive in another. Active and inactive are the calls of the source. The calls were made as follows: active = hit-call score of the fitted dose curve at least 0.9, where 1 is the maximum; inactive = score below 0.9.
Each compound was assayed against Signal transducer and activator of transcription 3 (Homo sapiens) (UniProt P40763) (assay: ATG_STAT3_CIS: Attagene CIS-FACTORIAL HepG2 Assay for human Signal Transducer and Activator of Transcription 3 (STAT3) (AID 2282963)). Conditions: HepG2, Attagene cis-factorial STAT3 reporter transcription; actives raise or lower the signal.
Description: ATG_CIS is a cell-based, multiplexed-readout assay that uses HepG2, a human liver cell line, with measurements taken at 24 hours after chemical dosing in a 24-well plate.ATG_STAT3_CIS is one of 52 assay component(s) measured or calculated from the ATG_CIS assay. It is designed to make measurements of mRNA induction, a form of inducible reporter, as detected with fluorescence intensity signals by Reverse transcription polymerase chain reaction (RT-PCR) and Capillary electrophoresis technology.Data from the assay component ATG_STAT3_CIS was analyzed into 1 assay endpoint. This assay endpoint, ATG_STAT3_CIS, was analyzed with bidirectional fitting relative to DMSO as the negative control and baseline of activity. Using a type of inducible reporter, measures of mRNA for gain or loss-of-signal activity can be used to understand the reporter gene at the transcription factor-level as they relate to the gene STAT3. Furthermore, this assay endpoint can be referred to as a primary readout, because this assay has produced multiple assay endpoints where this one serves a reporter gene function. To generalize the intended target to other relatable targets, this assay endpoint is annotated to the dna binding intended target family, where the subfamily is stat protein.
Human liver HepG2 cells are transiently transfected with multiple reporter transcription units (MRTUs) in 6-well plates using FuGene 6 reagent (Roche; 3 ml FuGene/1 mg DNA). The MRTU constructs are regulated by a cis-regulating element (promoter). […] A major difference between the CIS and TRANS system is that in CIS activities of endogenous TFs are measured, whereas the TRANS assay evaluates changes in activities of exogenous, chimeric NR-Gal4 proteins. […] At the end of 24 hour incubation, total RNA was isolated using TriZol reagent (Invitrogen). The isolated RNA is then reverse-transcribed using oligo(dT) primer and Mo-MLV reverse transcriptase (Invitrogen) with DNAse I (Ambion) treatment for 30 min. The one-tenth of the produced cDNA was amplified by PCR using Taq DNA polymerase (Invitrogen) and two reporter sequence-specific primers. The PCR products were fluorescently labeled by primer extension with 6-arboxyfluorescein (6-FAM) 5'-labeled reporter sequence-specific primer (2 min at 95 C, 20 s at 68 C and 10 min at 72 C) and these products were digested with 5U of HpaI (New England Biolabs) for 2h at 37 C. The fragments were purified using Qiaquick PCR columns (Qiagen), analyzed on an ABI 3130xL genetic analyzer (Applied Biosystems) with peak positions identified by using a set of X-rhodamine (ROX)-labeled MapMarker1000 molecular weight standards (BioVentures). The raw capillary electrophoresis data was processed using Attagraph software (Attagene).

Sequence of Signal transducer and activator of transcription 3 (Homo sapiens) (P40763 whole entry, looked up): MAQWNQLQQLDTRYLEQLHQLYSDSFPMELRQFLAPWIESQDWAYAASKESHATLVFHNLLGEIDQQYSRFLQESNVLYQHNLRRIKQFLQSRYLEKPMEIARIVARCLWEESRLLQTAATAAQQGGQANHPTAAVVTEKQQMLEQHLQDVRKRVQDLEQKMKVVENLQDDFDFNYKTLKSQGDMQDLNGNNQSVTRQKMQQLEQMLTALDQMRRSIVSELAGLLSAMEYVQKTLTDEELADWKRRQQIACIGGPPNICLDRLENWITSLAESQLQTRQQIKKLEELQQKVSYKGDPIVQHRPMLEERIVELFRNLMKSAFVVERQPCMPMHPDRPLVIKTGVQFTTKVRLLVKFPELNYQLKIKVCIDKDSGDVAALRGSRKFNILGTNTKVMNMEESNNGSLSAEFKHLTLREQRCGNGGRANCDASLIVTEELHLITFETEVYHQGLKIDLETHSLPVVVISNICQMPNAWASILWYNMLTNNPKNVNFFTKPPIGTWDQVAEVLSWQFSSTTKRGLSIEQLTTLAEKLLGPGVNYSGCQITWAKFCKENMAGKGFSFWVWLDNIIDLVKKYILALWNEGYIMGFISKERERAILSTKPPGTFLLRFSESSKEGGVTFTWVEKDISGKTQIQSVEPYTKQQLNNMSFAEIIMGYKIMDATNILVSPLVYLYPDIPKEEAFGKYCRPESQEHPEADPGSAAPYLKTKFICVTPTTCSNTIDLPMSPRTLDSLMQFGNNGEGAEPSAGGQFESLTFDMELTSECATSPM

Structure (SMILES)	outcome	AC50
CCOC(=O)c1ccccc1S(=O)(=O)NC(=O)Nc1nc(Cl)cc(OC)n1	inactive	–
O=C(Nc1ccc(Br)cc1)c1cc(Br)cc(Br)c1O	inactive	–
C[As+](C)(C)CC(=O)[O-]	inactive	–
C=C(C)[C@@H]1CC=C(C=O)CC1	inactive	–
C=CC(=O)[O][Sn]([CH2]CCC)([CH2]CCC)[CH2]CCC	–	0.657 µM (active)
CCCCCCCCCCCCOS(=O)(=O)O	inactive	11.1 µM (active)
O=c1[nH]c(=O)n(Cl)c(=O)n1Cl	inactive	–
OC(c1ccc(Cl)cc1)(c1ccc(Cl)cc1)c1cccnc1	inactive	–
c1csc(-c2ccc(-c3cccs3)s2)c1	inactive	–
ClCc1ccccc1Cl	inactive	–
CC(C=O)Cc1ccc2c(c1)OCO2 (stereo not given)	inactive	–
CCCCCCCCCCCCCl	inactive	–
CS(=O)(=O)c1ccc(C(=O)C2C(=O)CCCC2=O)c(Cl)c1COCC(F)(F)F	inactive	–
Nc1cccnc1	inactive	–
CN(N=O)c1ccc([N+](=O)[O-])cc1	inactive	–
CC(C)C(C)(N)C#N (stereo not given)	inactive	–
OC[C@@H](O)[C@H]1O[C@@H]2O[C@H](C(Cl)(Cl)Cl)O[C@@H]2[C@H]1O	inactive	–
CCOC(=O)OC1=C(c2cc(C)ccc2C)C(=O)NC12CCC(OC)CC2 (stereo not given)	inactive	–
CCOc1cc(C=O)ccc1O	inactive	–
Cc1ccc(OP(=O)(Oc2ccc(C)cc2C)Oc2ccc(C)cc2C)c(C)c1	inactive	–

Structure (SMILES)	outcome	AC50
COc1nn(C(=O)NS(=O)(=O)c2ccccc2OC(F)(F)F)c(=O)n1C	inactive	–
[Cl][Sn]([c]1ccccc1)([c]1ccccc1)[c]1ccccc1	inactive	–
Nc1ccc(-c2ccccc2)cc1	inactive	–
CCOc1ccc(N)cc1	inactive	–
O=S(=O)(c1ccc(Cl)cc1)c1cc(Cl)c(Cl)cc1Cl	inactive	–
Nc1nc(=S)[nH][nH]1	inactive	–
CN(C)C(=S)S	inactive	–
c1ccc2c(c1)Oc1ccccc1O2	inactive	–
COc1ccc([N+](=O)[O-])cc1O	inactive	–
CCN(CC)C(=O)C(Cl)=C(C)OP(=O)(OC)OC	inactive	–
O=C(O)COc1cc(Cl)c(Cl)cc1Cl	inactive	–
O=C(NC(=O)c1c(F)cccc1F)Nc1cc(Cl)c(Oc2ncc(C(F)(F)F)cc2Cl)c(Cl)c1	inactive	–
C=CC(Cl)CCl (stereo not given)	inactive	–
Oc1c(Br)cc(Br)cc1Br	inactive	–
OCCCCO	inactive	–
O=C(CCl)NCO	inactive	–
CCOCn1c(-c2ccc(Cl)cc2)c(C#N)c(Br)c1C(F)(F)F	–	142 µM (active)
CC(O)(CS(=O)(=O)c1ccc(F)cc1)C(=O)Nc1ccc(C#N)c(C(F)(F)F)c1 (stereo not given)	inactive	–
OC(Cc1ccccc1Cl)(Cn1cncn1)C1(Cl)CC1 (stereo not given)	inactive	–

Source: PubChem BioAssay (EPA / NIEHS)
